We go through one molecule from PubChem BioAssay AID624261 (National Center for Advancing Translational Sciences (NCATS), 2012).

The list shows a part of the results. Activity calls are given as the source filed them. Calls follow the shape of the full dose curve.

The target of this test is Glutaminase kidney isoform, mitochondrial (Homo sapiens) (UniProt O94925). Briefly: qHTS for Inhibitors of Glutaminase (GLS): Hit Confirmation. To be noted: biochemical glutaminase enzyme inhibition assay. The text has this: Glutaminase (GLS) catalyzes the hydrolysis of glutamine into glutamate and ammonia. It plays a critical role in glutaminolysis, which is an important energy source for proliferating cells. It was shown that c-Myc, an oncogenic transcription factor known to regulate microRNAs and to stimulate cell proliferation, increases glutamine metabolism by stimulating the expression of GLS via direct suppression of miR23a and miR23b.
Chain of Glutaminase kidney isoform, mitochondrial (Homo sapiens) (O94925 whole entry, looked up, canonical isoform): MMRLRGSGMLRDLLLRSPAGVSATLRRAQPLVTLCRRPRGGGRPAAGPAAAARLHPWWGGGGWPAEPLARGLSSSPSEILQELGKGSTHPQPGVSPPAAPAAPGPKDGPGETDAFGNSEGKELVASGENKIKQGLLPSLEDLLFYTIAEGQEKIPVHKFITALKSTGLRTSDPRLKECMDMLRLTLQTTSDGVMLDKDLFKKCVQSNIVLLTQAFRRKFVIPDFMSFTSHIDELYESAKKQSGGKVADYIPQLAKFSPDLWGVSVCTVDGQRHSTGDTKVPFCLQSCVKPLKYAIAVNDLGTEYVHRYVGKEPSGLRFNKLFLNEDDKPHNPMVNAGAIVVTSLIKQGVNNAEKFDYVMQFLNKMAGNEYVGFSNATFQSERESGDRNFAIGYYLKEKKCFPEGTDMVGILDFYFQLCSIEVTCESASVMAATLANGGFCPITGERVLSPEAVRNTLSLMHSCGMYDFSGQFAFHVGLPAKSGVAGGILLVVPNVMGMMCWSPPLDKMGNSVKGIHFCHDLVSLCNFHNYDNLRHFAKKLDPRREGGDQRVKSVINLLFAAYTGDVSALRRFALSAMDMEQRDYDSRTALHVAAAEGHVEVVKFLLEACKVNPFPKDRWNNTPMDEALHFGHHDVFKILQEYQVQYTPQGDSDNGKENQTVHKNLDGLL
GLS is also thought to play a pathogenic role on HAD using a human HIV-1 infected macrophage system. […] GLS inhibition limits glutamate release and provides neuroprotection against HIV-1 infected macrophages.
The overall goal of this project is to identify small molecule inhibitors of GLS through quantitative high throughput screening (qHTS) of the MLSMR. A validated potent and selective inhibitor can be used as a tool molecule to further study the pharmacology of its target as well as explore its potential therapeutic application in cancer and inflammatory neurological disorders, such as HIV1-associated dementia (HAD) and multiple sclerosis. This is the hit confirmation in the primary assay data. […]
Three 3 uL of hKGA is dispensed into black well 1536-well plates in 45 mM KH2PO4 (pH 8.2), 0.02% Tween-20. […] Plate is centrifuged for 25 sec before an initial fluorescence read is obtained on the ViewLux, after 30 min of RT incubation, the final read is taken on the ViewLux.
(In general: Quantitative high-throughput screening tests each substance at several concentrations.)
For the molecule `COc1cc(OC)c(S(=O)(=O)Nc2ccccc2C(=O)O)cc1S(=O)(=O)Nc1ccccc1C(=O)O`, the Potency is 5.8 µM (active).
